The source of these data is PubChem BioAssay (NCATS).

Several values for one entry are separate records, joined by “and”; a condition that tells them apart may be missing. Identical values can stand only once. Records with an inconclusive call do not appear. Where a call stands in place of a potency, no number is given. Values without a mark were called inactive. Activity calls are given as the source filed them. Calls come from the whole dose curve; as a rule, active = well fitted cell-killing curve with a large enough effect; inconclusive = small, poorly fitted or top-dose-only effect; inactive = no such curve, though single readings can be large or run the other way.
Potency is the fitted concentration of half-maximal effect.

This assay in a line: qHTS of pediatric cancer cell lines to identify multiple opportunities for drug repurposing: Primary screen for Rh41 cells (AID 1347108).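 For activity change, negative = cytotoxic: luminescence drop marks cytotoxic hits.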 Note: nearly all actives have a fitted effect of over 70% in size. The note with it: Rh41 rhabdomyosarcoma viability, CellTiter-Glo luminescence, 48 h; series mostly up to 46 µM; activity change, negative = cytotoxic: at the top concentration. From the text: Drug repurposing or repositioning has been offered as a strategy for drug development in oncology programs. This approach has special potential for childhood cancers and other rare or orphan diseases, where the expected return on new drug development has been a disincentive to pharmaceuticals. […] In this project we exploit the poly-pharmacology of drugs to discover new indications via phenotypic screening of a panel of 19 well-characterized cell lines derived from solid tumors seen in children and adolescents. The goal is to identify approved drugs with previously unrecognized anticancer properties that has the potential to reveal new mechanisms and biological processes involved in carcinogenesis or drug resistance. We employed a titration-based paradigm (quantitative high-throughput screening or qHTS), where all compounds were tested at multiple concentrations for their effect on cell viability. Concentration-response curves (CRCs) were derived directly from the primary screen, and both potency and efficacy values were used to identify compounds with robust bioactivity profiles. We screened the NIH Chemical Genomics Center (NCGC) Pharmaceutical Collection (NPC) and Mechanism Interrogation Plate (MIPE) small molecule collections of approved and investigational compounds against these cell lines; and measured metabolically active cells after 48 hours of compound treatment as a proxy for cell viability. […] Assay Submitter: Nathalia J. Martinez, National Center for Advancing Translational Sciences, National Institutes of Health, Rockville, MD, USA; email: natalia.martinez@nih.gov Shen, M et al. Quantitative high-throughput phenotypic screening of pediatric cancer cell lines identifies multiple opportunities for drug repurposing. Oncotarget 2017 Dec 19;9(4):4758-4772. PMID 29435139.
The cells were obtained from University of North Carolina (UNC), Pediatric Preclinical Testing Program (PPT), and Coriell Institute (CI). qHTS cell viability assay: Cells were assayed in growth media at a density of 500-1,000 cells/well. Five microliters of cells were dispensed into 1,536-well, white, solid-bottom, TC-treated plates (Greiner Bio One) using a multidrop dispenser and incubated at 37 degrees C, 5% CO2, under a humidified atmosphere for 5 hours. Twenty-three nanoliters of compounds and controls (neutral control DMSO or positive control bortezomib at final concentration of 2.3 µM) were subsequently transferred by Kalypsys pintool. For primary screens, the MIPE collection was tested at 11-point dilutions (final concentrations range from 0.78 nM to 46 µM) and the NPC collection at 8-point dilutions (final concentrations range from 0.59 nM to 46 µM). Compounds tested in follow-up screens were assayed at 11-point dilutions. Cells were incubated for 48 hours, followed by addition of 3 µL of CellTiter-Glo (Promega). After a 15 min incubation at room temperature, samples were analyzed for luminescence intensity using a ViewLux High-throughput CCD imager equipped with clear filters.
In the case of `O=P(O)(O)C(O)(Cc1cccnc1)P(=O)(O)O`, the Potency entry is “inactive”.
On to `Clc1ccccc1CN1CCc2sccc2C1`, for which the Potency entry is “inactive”.
For `CCCCS(=N)(=O)CCC(N)C(=O)O` (stereo not given), the “activity change, negative = cytotoxic” value was 18.7%.
Turning to `NNC(=O)c1ccncc1`, the Potency entry is “inactive”.
Regarding `OC(Cn1cncn1)(Cn1cncn1)c1ccc(F)cc1F`, the Potency result was “inactive”.
Consider `N[C@@H](Cc1ccc(O)c(O)c1)C(=O)O`, for which the “activity change, negative = cytotoxic” value is 33.8%.
Take `CCC(C)(C)c1ccc(CC(C)CN2C[C@@H](C)O[C@@H](C)C2)cc1` (stereo not given in full): the Potency entry was “inactive”.
The same measure, in the same setting: in the case of `CCOCC(O)COc1ccc(NC(=O)CC[S+](C)C)cc1` (stereo not given) it was “inactive”; in that of `CCn1cc(C(=O)O)c(=O)c2cc(F)c(N3CCNCC3)nc21`, “inactive”.
Regarding `CCCOc1ccc(C(=O)OCCN(CC)CC)cc1N`, the Potency result was “inactive”.
The same measure, in the same setting: the entry for `O=NN(CCCl)C(=O)NC1CCCCC1` is “inactive”.
For the compound `CN(CCOc1ccc(CC2SC(=O)NC2=O)cc1)c1ccccn1` (stereo not given), the “activity change, negative = cytotoxic” value is 28.1%.
Consider `CO[C@@]12[C@H](COC(N)=O)C3=C(C(=O)C(C)=C(N)C3=O)N1C[C@@H]1N[C@@H]12`, for which the Potency is 13.3 µM (active) and 11.8 µM (active).
On the same count and under the same terms, the entry for `NS(=O)(=O)c1cc2c(cc1Cl)NC(C(Cl)Cl)NS2(=O)=O` (stereo not given) is “inactive”.
Same read-out and setting: in the case of `CCC(=O)O[C@]1(C(=O)CCl)[C@@H](C)C[C@H]2[C@@H]3CCC4=CC(=O)C=C[C@]4(C)[C@@]3(F)[C@@H](O)C[C@@]21C` it was “inactive”.
`CC(C)OC(=O)C(C(=O)OC(C)C)=C1SC=CS1`: the “activity change, negative = cytotoxic” value is 14.7%.
`CC(=O)[C@H]1CC[C@H]2[C@@H]3CC=C4C[C@@H](O)CC[C@]4(C)[C@H]3CC[C@]12C`: the Potency result was “inactive”.
Consider `O=S(=O)(O)CCS`, for which the Potency entry is “inactive”.
In the case of `CN1CCCC(n2nc(Cc3ccc(Cl)cc3)c3ccccc3c2=O)CC1` (stereo not given), the “activity change, negative = cytotoxic” value is 2.7%.
Still for that read-out and setting: the figure for `CC1=C(C(=O)O)N2C(=O)[C@@H](NC(=O)C(N)c3ccccc3)[C@H]2SC1` (stereo not given in full) is 27.9%.
In the case of `CO[C@@H]1[C@@H](OC(N)=O)[C@@H](O)[C@H](Oc2ccc3c(O)c(NC(=O)c4ccc(O)c(CC=C(C)C)c4)c(=O)oc3c2C)OC1(C)C`, the Potency entry was “inactive”.
Same read-out and setting: in the case of `CNS(=O)(=O)CCc1ccc2[nH]cc(C3CCN(C)CC3)c2c1` it was “inactive”.
The same measure, in the same setting: the entry for `COc1ccccc1OCC(O)COC(N)=O` (stereo not given) is “inactive”.
In the case of `COc1cc([C@@H]2c3cc4c(cc3[C@H](O)[C@H]3COC(=O)[C@H]23)OCO4)cc(OC)c1OC`, the “activity change, negative = cytotoxic” value is -31.9%.
Consider `C[C@]12C=CC(=O)C=C1CC[C@@H]1[C@@H]2C(=O)C[C@@]2(C)[C@H]1CC[C@]2(O)C(=O)CO`, for which the Potency entry was “inactive”.
`CC(C)(C#N)c1cc(Cn2cncn2)cc(C(C)(C)C#N)c1`: the Potency entry was “inactive”.
On the same count and under the same terms, in the case of `Cc1onc(-c2ccccc2Cl)c1C(=O)N[C@@H]1C(=O)N2[C@@H]1SC(C)(C)[C@@H]2C(=O)O` it was “inactive”.
Take `CCOc1cc(N)c(Cl)cc1C(=O)NCC1CN(Cc2ccc(F)cc2)CCO1` (stereo not given): the Potency entry was “inactive”.
The same measure, in the same setting: in the case of `CN1CCN(c2c(F)cc3c(=O)c(C(=O)O)cn4c3c2OCN4C)CC1` it was “inactive”.
On to `COc1cc2nc(N3CCCN(C)CC3)nc(NC3CCN(Cc4ccccc4)CC3)c2cc1OC`, for which the Potency was 18.7 µM (active).
For `Nc1nc(F)nc2c1ncn2[C@@H]1O[C@H](CO)[C@@H](O)[C@@H]1O`, the Potency is 1.48 µM (active).
Same read-out and setting: in the case of `NC(=O)N1c2ccccc2CC(=O)c2ccccc21` it was “inactive”; in that of `CC(C)OC(=O)OCOP(=O)(CO[C@H](C)Cn1cnc2c(N)ncnc21)OCOC(=O)OC(C)C`, “inactive”; in that of `Cc1ccnc2c1NC(=O)c1cccnc1N2C1CC1`, “inactive”.
As for `O=C(O)c1cn(C2CC2)c2cc(N3CCNCC3)c(F)cc2c1=O`, the Potency entry was “inactive”.
`CC(C(=O)O)c1ccc2c(c1)CC(=O)c1ccccc1S2` (stereo not given): the “activity change, negative = cytotoxic” value is 32.3%.
As to `Cc1ncc([N+](=O)[O-])n1CCO`, the Potency entry was “inactive”.
Same read-out and setting: in the case of `COCCCOc1cc(C[C@@H](C[C@H](N)[C@@H](O)C[C@H](C(=O)NCC(C)(C)C(N)=O)C(C)C)C(C)C)ccc1OC` it was “inactive”.
Take `COc1cnc(NS(=O)(=O)c2ccc(N)cc2)nc1`: the “activity change, negative = cytotoxic” value is 38%.
In the case of `CC(C)(Sc1cc(C(C)(C)C)c(O)c(C(C)(C)C)c1)Sc1cc(C(C)(C)C)c(O)c(C(C)(C)C)c1`, the Potency entry was “inactive”.
